Inconclusive results are not listed. The source holds several records for some structures; these can differ, active in one and inactive in another. Activity calls are given as the source filed them. The calls were made as follows: active = hit-call score of the fitted dose curve at least 0.9, where 1 is the maximum; inconclusive = response in the unintended direction; inactive = score below 0.9.

For the test, the target named is human Retinoic Acid Receptor gamma (RARg), RARG (gene 5916) (UniProt P13631). Put plainly: ATG_RARg_TRANS: Attagene TRANS-FACTORIAL HepG2 Assay for human Retinoic Acid Receptor gamma (RARg) (AID 2283009).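 As to AC50: AC50 is for reporter induction above DMSO meaning RARg activation.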 The method, boiled down: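 Readout: reporter transcript levels via RT-PCR, 6-FAM primer-extension labelling, HpaI digestion and capillary electrophoresis. Cells: HepG2 carrying transfected RARg-GAL4 chimera plus UAS reporter set. Dosing 24 h; DMSO negative control.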
human Retinoic Acid Receptor gamma (RARg), RARG (gene 5916), sequence (P13631 whole entry, looked up, the tested form may be a part): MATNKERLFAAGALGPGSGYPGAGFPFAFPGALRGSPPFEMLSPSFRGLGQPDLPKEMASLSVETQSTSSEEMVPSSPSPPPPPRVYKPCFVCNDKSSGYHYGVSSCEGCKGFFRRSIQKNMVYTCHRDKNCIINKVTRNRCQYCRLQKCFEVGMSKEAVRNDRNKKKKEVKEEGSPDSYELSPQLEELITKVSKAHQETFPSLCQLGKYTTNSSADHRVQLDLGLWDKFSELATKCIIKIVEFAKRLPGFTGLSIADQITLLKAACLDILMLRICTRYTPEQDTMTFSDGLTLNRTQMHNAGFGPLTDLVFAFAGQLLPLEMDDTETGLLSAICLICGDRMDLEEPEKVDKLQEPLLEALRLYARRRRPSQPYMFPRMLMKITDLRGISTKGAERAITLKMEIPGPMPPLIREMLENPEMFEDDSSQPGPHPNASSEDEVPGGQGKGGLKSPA
In the case of `O=C(O)C1(C(=O)Nc2ccc(Cl)cc2Cl)CC1`, the outcome was inactive. In the case of `COC(=O)c1ccccc1C(=O)O`, the compound was classed as inactive. Same read-out and setting: next, `CCOC(=O)NCCOc1ccc(Oc2ccccc2)cc1`: “inactive”; `CC(C)(c1ccc(O)cc1)c1ccc(O)cc1`: “inactive”. Still for that read-out and setting: next, `O=C(Nc1ccc([N+](=O)[O-])cc1Cl)c1cc(Cl)ccc1O`: “inactive”. On the same count and under the same terms, next, `COC(=O)c1cccc(C)c1S(=O)(=O)NC(=O)Nc1nc(OCC(F)(F)F)nc(N(C)C)n1`: “inactive”.

For the compound `CCCCOC(=O)[C@@H](C)Oc1ccc(Oc2ccc(C(F)(F)F)cn2)cc1`, the compound was called inactive. The same measure, in the same setting: next, `O=C(c1ccc(O)cc1O)c1ccc(O)cc1O`: “inactive”.

In the case of `CC(C)(C)[C@@H](O)[C@@H](Cc1ccc(Cl)cc1)n1cncn1`, the result was inactive.

As for `N#CSCSc1nc2ccccc2s1`, the compound was called inactive. Still for that read-out and setting: next, `CCN(Cc1c(F)cccc1Cl)c1c([N+](=O)[O-])cc(C(F)(F)F)cc1[N+](=O)[O-]`: “inactive”. One may read the AC50 as the concentration giving half of the maximal activity seen. For `CC(C)CCCCCCc1ccc(O)cc1`, the AC50 was 14.2 µM (active) and the compound was called inactive. For `COC(=O)c1c(Cl)nn(C)c1S(=O)(=O)NC(=O)Nc1nc(OC)cc(OC)n1`, the call was inactive.

With `CCCN(CCC)c1c([N+](=O)[O-])cc(C(F)(F)F)c(N)c1[N+](=O)[O-]`, the call was inactive.

`CCCOC(=O)c1ccc(C(=O)OCCC)nc1`: the outcome was inactive. As for `COC(=O)c1ccccc1S(=O)(=O)NC(=O)Nc1nc(OC(F)F)cc(OC(F)F)n1`, the compound was called inactive. Same read-out and setting: next, `COc1nc(C)nc(NC(=O)NS(=O)(=O)c2ccccc2OCCCl)n1`: “inactive”. Regarding `O=C(c1ccccc1)C1CCCCC1`, the call was inactive.
